Here are results for 101 compounds from PubChem BioAssay AID504332 (National Center for Advancing Translational Sciences (NCATS), 2011).

Screen size: about 350,000 compounds; about 31,000 (8.9%) were called active. A call without a number means that no potency is given here. Another 15% or so got no clear call; they are omitted. This is one part of a sample in which actives are shown more often than they occur. Values without a mark were called inactive. The call rests on the fitted dose curve; in most records, active means well fitted inhibition curve with a large enough effect; inconclusive means small, poorly fitted or top-dose-only effect; inactive means no such curve, though single readings can be large or run the other way.
Potency means the concentration at half of the fitted maximal effect.

The target of this assay is Histone-lysine N-methyltransferase EHMT2 (Homo sapiens) (UniProt Q96KQ7). Description: qHTS Assay for Inhibitors of Histone Lysine Methyltransferase G9a. Further: nearly all actives have a fitted effect of over 75% in size. To be noted: G9a H3K9 monomethylation, AlphaScreen, 2 h; series mostly up to 59 µM. The gist of the method: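 Readings reflect AlphaScreen signal from monomethyl-H3K9 antibody detection. HMT at 20 nM; substrate b-H3K9 500 nM; cofactor SAM 20 uM; 2 h RT reaction; compounds tested as titrations in qHTS with 15 min preincubation.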
Chain of Histone-lysine N-methyltransferase EHMT2 (Homo sapiens) (Q96KQ7 913-1193 limits assumed): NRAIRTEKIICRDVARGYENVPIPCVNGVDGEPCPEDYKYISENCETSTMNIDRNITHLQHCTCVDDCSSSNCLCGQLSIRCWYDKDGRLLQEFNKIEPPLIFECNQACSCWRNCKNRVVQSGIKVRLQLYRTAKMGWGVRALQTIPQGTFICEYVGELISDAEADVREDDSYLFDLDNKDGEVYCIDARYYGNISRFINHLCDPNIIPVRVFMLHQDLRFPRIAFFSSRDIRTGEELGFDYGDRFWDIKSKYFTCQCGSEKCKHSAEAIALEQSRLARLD
On the technique in general: In qHTS, concentration-response curves come from the screen itself.
Consider `O=C(NN1C(=O)C2C3C=CC(O3)C2C1=O)c1ccncc1` (stereo unspecified), for which the Potency is 44.7 µM (active).
For `COc1ccc(-c2[nH]c3c(c2-c2c(-n4cccc4)n(C)c(=O)n(C)c2=O)c(=O)n(C)c(=O)n3C)cc1`, the Potency result is “inactive”.
For `CN(C)CCn1c(=S)[nH]c2ccc(Cl)cc2c1=O`, the Potency was 50.1 µM (active).
For the compound `Cn1c(=O)c([N+](=O)[O-])c(Oc2ccccc2)c2ccccc21`, the Potency was 39.8 µM (active).
Consider `COc1ccc(Cl)cc1NC(=O)CSc1nc(=O)[nH]c2c1CCCC2`, for which the Potency result was “inactive”.
In the case of `CC(=O)c1c(C)[nH]c(C(=O)CN2C(=O)NC(C)(C)C2=O)c1C`, the activity, negative = inhibition is 3.15% [at 0.501 µM].
With `COc1ccccc1Cn1c(=S)[nH]c2cc(C(=O)N3CCN(C)CC3)ccc2c1=O`, the Potency result is “inactive”.
With `CCOc1ccc2nc(NCCNC(=O)C(C)(C)C)c(C)cc2c1`, the Potency entry was “inactive”.
`COc1ccc(-n2nc(C(=O)NCCc3ccc(Cl)cc3)c3c4ccccc4n(C)c3c2=O)cc1Cl`: the Potency entry was “inactive”.
In the case of `COc1ccc(NC(=O)CCc2nnc3n(CC(C)C)c(=O)c4ccccc4n23)cc1OC`, the Potency entry is “inactive”.
For `COc1ccc(Cl)cc1NC(=O)CSc1nc(-c2cccs2)cc(C(F)(F)F)n1`, the Potency entry was “inactive”.
On the same count and under the same terms, for `CCOc1ccc(N/C(N)=N/c2nc(C)c(C)c(=O)[nH]2)cc1` the value was 50.1 µM (active).
The same measure, in the same setting: for `CC1CCC(N2CC(=O)N(CCC3=CCCCC3)C(c3ccc(F)cc3)C2=O)CC1` (stereo unspecified) the value was “inactive”.
With `Cc1ccc2nc(SC(C)C(=O)NCc3ccco3)[nH]c2c1` (stereo unspecified), the Potency was 39.8 µM (active).
With `O=C(CN1C(=O)c2cccnc2Oc2ccc(Cl)cc21)NCCc1ccccc1`, the Potency entry was “inactive”.
With `COc1ccc(C(=O)NC(=O)CSc2nnc(-c3ccco3)n2-c2ccccc2)cc1`, the Potency was 89.1 µM (active).
On to `CC(C)n1c(-c2cccs2)nc2ccccc21`, for which the Potency entry was “inactive”.
As to `O=C(CN1CCN(c2ccc(O)cc2)CC1)NC1CCCc2ccccc21` (stereo unspecified), the Potency is 25.1 µM (active).
As for `O=C(c1cc(-c2ccc(Cl)cc2)on1)N1CCN(c2ccccc2)CC1`, the Potency result is “inactive”.
On the same count and under the same terms, for `CC(=O)Nc1ccc(S(=O)(=O)N2CCN(C3CCCCCCC3)CC2)cc1` the value was “inactive”.
Same read-out and setting: to `COc1ccc(NC(=O)Nc2cccc3cccnc23)cc1` belongs “inactive”; to `Cc1ccc(/C=N/NC(=S)NC2CCCCC2)o1`, 50.1 µM (active); to `Cc1nn(-c2ccc([N+](=O)[O-])cc2)c(N)c1-c1ccccc1`, “inactive”.
As for `CCc1ccc(C(=O)NNC(=O)C2CCN(c3ncnc4sc(C)c(C)c34)CC2)cc1`, the Potency entry was “inactive”.
With `CN(C)S(=O)(=O)c1cccc(NC(=O)Cc2ccsc2)c1`, the Potency result is “inactive”.
Turning to `CCCn1c(=O)c(C(=O)Nc2cc(C)ccn2)c(O)c2ccccc21`, the activity, negative = inhibition was -5.46% [at 0.501 µM].
As for `COc1ccccc1C(=O)CSc1cccc[n+]1[O-]`, the Potency result is “inactive”.
With `O=C(Nc1cccc(C(=O)NC2CC2)c1)c1ccc(F)c(S(=O)(=O)N2CCOCC2)c1`, the activity, negative = inhibition is 11.8% [at 0.501 µM].
Turning to `O=C(N/N=C\c1ccc(Br)cc1)c1ccc(Cn2cccn2)o1`, the Potency entry was “inactive”.
`Cc1cc(C)cc(C(=O)NCC(=O)OCC(=O)N2CCCCC2)c1`: the Potency entry is “inactive”.
In the case of `Cc1cc(C)n(S(=O)(=O)c2cccc([N+](=O)[O-])c2)n1`, the Potency entry was “inactive”.
As to `CC(C)(C)N(Cc1ccccc1)C(=O)COC(=O)CCc1c[nH]c2ccccc12`, the Potency was 14.1 µM (active).
As for `COc1ccc(S(=O)(=O)N2CCOCC2)cc1NC(=O)CSc1ncnc2ccccc12`, the Potency entry was “inactive”.
Consider `O=C(NNC(=S)NCc1ccco1)C(c1ccccc1)c1ccccc1`, for which the Potency result was “inactive”.
As to `c1n[nH]c(NCc2ccc3c(c2)OCO3)n1`, the Potency entry is “inactive”.
Same read-out and setting: for `COc1cccc(CC(=O)Nc2nc(-c3ccc(OC)c(OC)c3)cs2)c1` the value was “inactive”.
`Cc1ccc(S(=O)(=O)N2CCN(c3ccccc3)CC2)cc1C`: the Potency entry is “inactive”.
Take `CSc1ccccc1NC(=O)CCS(=O)(=O)c1nc(-c2cccs2)cc(C(F)(F)F)n1`: the Potency is 3.16 µM (active).
Consider `Cc1cccc(C)c1OCC(O)CN1CCCCC1` (stereo unspecified), for which the Potency entry is “inactive”.
For `Cc1nc2ccc(NC(=O)C3CCCCC3)cc2s1`, the activity, negative = inhibition was 8.28% [at 12.7 µM].
Consider `O=C(NCc1ccc2c(c1)CCN2C(=O)c1ccccc1)c1ccccc1`, for which the Potency entry was “inactive”.
Consider `O=C(CSc1cccc[n+]1[O-])NCCCc1ccccc1`, for which the Potency result was “inactive”.
Consider `Cc1ccc(-c2nn(-c3ccccc3)cc2C(=O)NC2CCC(O)CC2)cc1` (stereo unspecified), for which the activity, negative = inhibition was 9.53% [at 2.33 µM].
As to `Cc1n[nH]c(=O)n1-c1ccc(C(C)C)cc1`, the Potency result is “inactive”.
Regarding `Cc1cc(C)c(NC(=O)Cn2c(SCC(=O)NCc3ccccc3)nc3ccccc32)c(C)c1`, the Potency entry is “inactive”.
As to `COC(=O)[C@@]12CCCN1[C@H](c1ccc(-c3ccc(F)cc3)c(OC)c1)[C@H]1C(=O)N(C)C(=O)[C@H]12`, the activity, negative = inhibition is 17.2% [at 2.33 µM].
As to `COc1ccc(CC(=O)Nc2nnc3n2CCS3)cc1OC`, the Potency is 12.6 µM (active).
With `O=C(NC1CC1)c1ccc2c(c1)NC(=O)c1ccccc1S2`, the Potency entry was “inactive”.
Turning to `Cc1ccc(-c2csc3nnc(SCC(=O)NCc4ccco4)n23)cc1`, the Potency is 17.8 µM (active).
In the case of `Cc1nc2ccc(S(=O)(=O)N(CC(=O)Nc3ccc(F)cc3)Cc3ccccc3)cc2s1`, the Potency result was “inactive”.
Turning to `Cc1cc(Oc2ccc(Cl)cc2)nc(SCC(=O)c2ccccc2)n1`, the Potency entry was “inactive”.
With `CC(C)C12CN3CC(C(C)C)(CN(C1)C3c1ccc(OCc3ccccc3)cc1)C2=O` (stereo unspecified), the Potency entry was “inactive”.
As for `COc1ccc(/C(O)=C2/C(=O)C(=O)N(CCCN(C)C)C2c2ccccc2)cc1OC` (stereo unspecified), the Potency entry is “inactive”.
`Cc1cc(C)c(S(=O)(=O)N(C)CC(=O)NCC2CCCO2)c(C)c1` (stereo unspecified): the Potency entry was “inactive”.
As to `CC(OC(=O)c1ccc(-n2cnnn2)cc1)C(=O)NCc1ccccc1` (stereo unspecified), the activity, negative = inhibition is -1.43% [at 102 µM].
For `CN(C)NC(=O)C(NC(=O)c1ccc(N)cc1)C12CC3CC(CC(C3)C1)C2` (stereo unspecified), the Potency was 44.7 µM (active).
In the case of `Cc1cc2oc(C(=O)N(Cc3ccc(Cl)cc3)Cc3ccco3)c(C)c2cc1Cl`, the Potency result was “inactive”.
For the compound `COc1ccc([C@H]2CC(=O)C=C(c3ccc(OC(F)(F)F)cc3)C2)cc1OC`, the activity, negative = inhibition is -10% [at 2.33 µM].
As for `O=C1CCC([N+](=O)[O-])C(c2ccccc2Br)N1` (stereo unspecified), the Potency entry is “inactive”.
As for `Cc1ccc(C)c(NC(=O)c2ccc3nccnc3c2)c1`, the activity, negative = inhibition is 1.62% [at 102 µM].
With `Cc1nc(SCC(=O)N2CCN(c3ccccc3)CC2)[nH]c(=O)c1C`, the Potency entry is “inactive”.
On the same count and under the same terms, to `O=C(N/N=C/c1ccc(Cl)c(Cl)c1)c1ccc2nc[nH]c2c1` belongs “inactive”; to `COc1ccc(S(=O)(=O)Nc2ccc(O)c(Sc3nc4ccccc4s3)c2)cc1`, 4.47 µM (active); to `O=C(Nc1ccc2c(c1)nc1n2CCCCC1)c1cc(S(=O)(=O)N2CCOCC2)ccc1Cl`, “inactive”.
`Cc1ccc2c(=O)cc(C(=O)Nc3sc4c(c3C(=O)NCc3cccnc3)CCCC4)oc2c1`: the Potency result is “inactive”.
Turning to `CN(C)S(=O)(=O)N1CCN(c2ccc([N+](=O)[O-])cc2)CC1`, the Potency entry was “inactive”.
As for `COc1ccc2oc(=O)c(C(=O)N3CCN(c4ccccc4F)CC3)cc2c1`, the activity, negative = inhibition was 21.4% [at 12.7 µM].
`Cc1cc(C(=O)COc2ccc(Br)cc2F)c(C)n1C1CC1`: the Potency result is “inactive”.
Consider `CCn1c(SCC(=O)NCc2ccco2)nnc1-c1ccc(N)cc1`, for which the Potency result is “inactive”.
Turning to `COc1ccc([C@H]2CC(=O)C=C(/C=C/c3ccc(Cl)cc3)C2)cc1`, the activity, negative = inhibition was 9.28% [at 2.33 µM].
In the case of `Cc1ccc(Oc2ccc(N)cc2)cc1`, the Potency was 50.1 µM (active).
On the same count and under the same terms, to `COc1ccc(CC(=O)NCCc2sc3nc(-c4ccc(OC)cc4)nn3c2C)cc1` belongs “inactive”; to `O=C(CSC1=NS(=O)(=O)c2cc(F)ccc2N1)Nc1ccccc1F`, “inactive”; to `CCOc1cccc(C(=O)Nc2nnc(S(=O)(=O)N(C)c3ccc(C)cc3)s2)c1`, “inactive”.
For `Cc1ccc(S(=O)(=O)NCCNC(C)c2ccc(Br)cc2)cc1` (stereo unspecified), the activity, negative = inhibition was -1.1% [at 12.7 µM].
Turning to `COc1ccc(CNC(=O)c2cc3c(=O)[nH]c4ccc(C)cc4c3s2)c(OC)c1`, the Potency entry was “inactive”.
As to `COc1ccc(/C=N/NC(=O)c2cccc(C(F)(F)F)c2)cc1`, the Potency entry was “inactive”.
Turning to `COc1ccc(-c2nc3sc(CCNS(=O)(=O)c4ccc(F)c(C)c4)c(C)n3n2)cc1`, the Potency result was “inactive”.
Same read-out and setting: to `S=c1[nH]c2ccccc2c2ccccc12` belongs 8.91 µM (active); to `CSc1ccc(CCNC(=O)c2cnn(-c3ccccc3)c2-n2cccc2)cc1`, “inactive”.
On to `Cc1cc(Nc2ccc(C(=O)N3CCCCC3)cc2)c2cccc(C)c2n1`, for which the Potency result is “inactive”.
Turning to `CCCn1c(N)c(N(CCOC)C(=O)C2CCCC2)c(=O)[nH]c1=O`, the activity, negative = inhibition was 15% [at 2.33 µM].
For `COC(CCN(C)C)(c1ccccc1)c1ccccc1`, the Potency entry is “inactive”.
For `Cc1cc(NC(=O)c2cccc(N3C(=O)CCC3=O)c2)no1`, the Potency entry was “inactive”.
As for `CCOc1ccccc1-n1c(SCC(=O)NCc2ccco2)nnc1-c1ccncc1`, the Potency result was “inactive”.
Consider `CCOCCCNC(=O)c1c(NC(=O)c2nc(SC)ncc2Cl)sc2c1CCCC2`, for which the Potency result was “inactive”.
In the case of `O=C(N/N=C/c1ccc(OCc2ccccc2)cc1)c1ccc(O)cc1`, the Potency result is “inactive”.
Take `COC(=O)CCc1sc(Nc2ccc(Br)cc2)nc1-c1ccc(OC)cc1`: the Potency is 35.5 µM (active).
On the same count and under the same terms, to `CSc1nn(Cc2cccc(C)c2)c(N)c1S(=O)(=O)c1ccccc1` belongs “inactive”.
Turning to `CCOC(=O)[C@H]1[C@H]2COc3ccc(C)cc3[C@@H]2N2C(=O)CN(Cc3ccc(F)cc3)C(=O)[C@@]12C`, the activity, negative = inhibition is 9.53% [at 0.501 µM].
Take `CCc1ccc(CNC(=O)C2CCN(c3nnc(C)c4c(C)n(-c5ccc(C)cc5)nc34)CC2)cc1`: the Potency entry is “inactive”.
`CCNC(=S)N(CCc1c(C)[nH]c2ccc(C)cc12)Cc1ccco1`: the Potency is 50.1 µM (active).
Regarding `CC(=O)NC(Cc1c[nH]c2ccccc12)C(=O)NCCc1ccccc1` (stereo unspecified), the Potency entry was “inactive”.
Regarding `CCc1ccc(S(=O)(=O)Nc2cc3c(cc2N2CCCCC2)n(C)c(=O)c(=O)n3C)cc1`, the Potency is 44.7 µM (active).
In the case of `CN1C(=O)c2ccccc2Sc2ccc(NC(=O)Cc3ccc(Cl)cc3)cc21`, the Potency entry was “inactive”.
Turning to `CCN(CC)c1ccc2c(Nc3ccccc3)c(C=O)c(=O)oc2c1`, the Potency entry was “inactive”.
Take `O=C(Nc1cccc(NC(=O)N2CCN(c3ccccc3)CC2)c1)N1CCN(c2ccccc2)CC1`: the Potency entry was “inactive”.
As for `COc1cc(CNCCSc2nnnn2C)ccc1OCc1ccc(Cl)cc1Cl`, the Potency entry was “inactive”.
For the compound `CCc1ccc(S(=O)(=O)c2nnn3c2nc(NCc2ccccc2OC)c2cc(Cl)ccc23)cc1`, the Potency entry is “inactive”.
Consider `Cc1ccccc1NC(=O)CSc1nc2ccc(Nc3nc(N4CCOCC4)nc(N4CCOCC4)n3)cc2s1`, for which the Potency result was “inactive”.
Turning to `Cc1ccc(CN(C(=O)COc2ccc(Cl)cc2C)C2CCS(=O)(=O)C2)o1` (stereo unspecified), the Potency result is “inactive”.
